# This is part of a sample that, as a whole, favours compounds with a hit. Of some 83,000 tested, about 20% had one in any assay.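 96-well plates, one dose, 48 hours. Percent growth reported; active if below 10.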 Values without a mark were called inactive. Activity calls are given as the source filed them.
# System: HL-60(TB) leukemia
# Experiment: NCI-60 one-dose screen, 48 h (100 = growth as untreated, 0 = no growth, -100 = all killed)
# Details: 10 µM unless noted
row,Structure (SMILES),growth
1,COc1cc(-c2cc(-c3cc(OC)c(OC)c(OC)c3)nc3nc(N)[nH]c(=O)c23)ccc1Oc1ccnc2cc(Cl)ccc12,11.4%
2,O=C1C(Br)=C(c2ccccc2)C(=O)C(Br)=C1c1ccccc1,78.6%
3,O=C1/C=C/[C@@H](O)[C@@H]2C[C@@H](O)C[C@H]2/C=C/CCC[C@@H](C(F)(F)F)O1,104%
4,CN(C)c1ccc(Cc2cc(-c3ccccc3)nn(C/C(=N/O)c3ccccc3)c2=O)cc1,54.3%
5,COCCn1cc(-c2csc(-c3cn(C)c4ccc(Br)cc34)n2)c2cccnc21,51.3%
6,Cc1nc([P+](c2ccccc2)(c2ccccc2)c2ccccc2)c(Sc2sc(-c3ccccc3)nc2[P+](c2ccccc2)(c2ccccc2)c2ccccc2)o1,-17.9% (active)
7,Cc1ccc(S(=O)(=O)Nn2c3c(cc(-c4nc5ccccc5s4)c2=O)CCCCCC3)cc1,102%
8,CCOC(=O)c1c(C)nc2ccccc2c1/C=C/c1ccccc1,81.8%
9,O=C(Nc1cccc(-n2cc(-c3ccncc3)c(-c3ccc(Cl)c(O)c3)n2)c1)c1ccccc1,167%
10,CCSc1ncc(Br)c(Sc2nc(N)nc3nc[nH]c23)n1,87.8%
11,O=C(Nc1ccc(N=Nc2ccccc2)cc1)c1cccc2ccccc12,11.8%
12,Cc1ccc(S(=O)(=O)Oc2ccc3sc4cccc(NCCN(C)C)c4c(=O)c3c2)cc1,-64% (active)
13,Cc1ccc(-c2nc(-c3cn(C)c4ncccc34)cs2)cc1,16.2% [100 µM]
14,COc1ccc(-c2cc(-c3cc(OC)c(OC)c(OC)c3)c(C#N)c(N3CCOCC3)n2)cc1O,-31.8% (active)
15,Cc1ccc(NC(=O)c2cc(-c3nc4ccccc4s3)c(=O)n(NS(=O)(=O)c3ccc(Cl)cc3)c2N)cc1,101%
16,CC1(C)C=CC[C@]2(C)[C@H]3CC[C@@H]4[C@H]5[C@H](C(=O)/C=C/c6cccnc6)CC[C@]5(CO)CC[C@@]4(C)[C@]3(C)CC[C@@H]12,-29.2% (active)
17,O=S(=O)(Cc1cccc2c(CS(=O)(=O)c3ccc(Cl)cc3)cccc12)c1ccc(Cl)cc1,93.5%
18,N=C1N=C(N)CS1,112%
19,O=C(/C=C/c1ccco1)c1ccccc1O,92.5%
20,Nc1ncnc2c1N=C(c1ccc(Br)cc1)CC(c1cccc(Nc3ccnc4cc(C(F)(F)F)ccc34)c1)N2 (centres undefined),38.1%

row,Structure (SMILES),growth
1,C[C@H]1[C@H]2C3=CC[C@@H]4[C@@]5(C)C/C(=C/c6ccncc6)C(=O)C(C)(C)[C@@H]5CC[C@@]4(C)[C@]3(C)CC[C@@]2(C(=O)N2CCN(C)CC2)CC[C@@H]1C,57.3%
2,N#Cc1c(Nc2cccc(Cl)c2)sc(C(=O)c2cc3cc(Cl)ccc3o2)c1N,92.9%
3,O=C(Nc1ccc(F)c(Cl)c1)Nc1ccc(Cl)c(Cl)c1,25%
4,Fc1cc(-c2nnc3n2NC(=Nc2ccc(Cl)cc2)CS3)c(Cl)cc1Cl,94.1%
5,COc1cccc(Nc2ncnn3ccc(CN4CC[C@@H](N)[C@H](O)C4)c23)c1,73.8%
6,CC(=O)OC(C(=O)O)c1ccccc1 (centres undefined),3.72% (active)
7,COc1cc(/C=C/C(=O)c2cccc(-n3cc(-c4ccccc4)[nH]c3=O)c2)cc(OC)c1OC,-5.55% (active)
8,Cc1cc(C)nc(NC(N)=NCCc2ccccc2)n1,56.9%
9,O=C(NCc1ccc(Cn2c(=O)sn(-c3ccccc3)c2=O)cc1)OCc1ccc2cccc(O)c2n1,-56.8% (active)
10,C/C(=C(/c1ccc(O)cc1)c1ccc(OCCN(C)C)cc1)c1ccccc1,76%
11,O=S(=O)(c1ccccc1)N1CCCc2ccccc21,103%
12,COc1ccc(C2=NN(c3ccc(S(N)(=O)=O)cc3)C(c3cn(-c4ccccc4)nc3-c3ccc(Cl)cc3)C2)cc1 (centres undefined),84.5%
13,Cc1ccc(C(O)C2CC2)cc1 (centres undefined),99.3%
14,COc1cccc(/C=C/C(=O)c2cc3c(N)c(C(=O)Nc4cccc(Cl)c4C)sc3nc2C)c1,0.771% (active)
15,Cn1cc(-c2nc(-c3c[nH]c4ncccc34)cs2)c2cccnc21,48.1%
16,CC(=O)c1cc2c(N)c(C(=O)Nc3cccc(Cl)c3)sc2nc1C,48.9%
17,O=[N+]([O-])c1cc([N+](=O)[O-])c(NN=C(c2ccc(O)cc2)c2ccc(O)cc2)cc1Cl,12.7%
18,O=C(O)c1cccc2c1-c1ccccc1C2=O,106%
19,C/C=C/C/C=C/[C@H](C)C[C@H](O)[C@@H]1C[C@@H]2O[C@H]2/C=C/[C@@H]2OC(C)(C)O[C@H]2/C=C/C[C@H](C)CC(=O)O1,31.2%

# Reference: PubChem BioAssay (NCI)
